Test results taken from article PMC7862700, “An all-to-all approach to the identification of sequence-specific readers for epigenetic DNA modifications on cytosine”.

Each sequence was assayed against T1, ETV3 (Homo sapiens, UniProt P41162-2 1-143) (assay: DAPPL (digital affinity profiling via proximity ligation, sequencing); 10 mM Tris-HCl pH 7.5, 50 mM NaCl, 1 mM DTT, 4% glycerol, room temperature, 30 min; GST-TFs on glutathione beads, 16-mer random dsDNA library, 0.1% formaldehyde crosslink after washing; high values mean tight binding). Settings: protein: recombinant; tags: N-terminal GST; dsDNA, one strand shown.
T1 sequence: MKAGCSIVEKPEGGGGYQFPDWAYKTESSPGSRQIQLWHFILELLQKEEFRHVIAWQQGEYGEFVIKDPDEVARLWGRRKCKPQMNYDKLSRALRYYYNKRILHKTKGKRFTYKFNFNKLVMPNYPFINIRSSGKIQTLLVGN
How it was run: (§1)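 Binding signal is defined as a hexamer's read frequency for one factor over its frequency for the tag-only sample. To obtain reads, GST-fused human transcription factors were expressed in yeast, captured on glutathione beads, barcoded with DNA and pooled with that sample. Pools met 200 nmole of a 16-mer random double-stranded DNA library in Tris/NaCl/DTT/glycerol buffer for 30 min at room temperature before washing, 0.1% formaldehyde crosslinking, proximity ligation (BsaI/T4 ligase, 1 h, 37 °C), PCR and Illumina NextSeq500 sequencing.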

Sequence	binding signal
TCTTTT	1.5 fold enrichment (6-mer frequency, TF over GST control)
ACGAAC	1.04 fold enrichment (6-mer frequency, TF over GST control)
CTGATC	1.36 fold enrichment (6-mer frequency, TF over GST control)
CGATAA	1.06 fold enrichment (6-mer frequency, TF over GST control)
GTTCCA	1.04 fold enrichment (6-mer frequency, TF over GST control)
TCTGAC	1.18 fold enrichment (6-mer frequency, TF over GST control)
AAGCTC	1.18 fold enrichment (6-mer frequency, TF over GST control)
GTTATG	1.14 fold enrichment (6-mer frequency, TF over GST control)
TTTTTT	1.2 fold enrichment (6-mer frequency, TF over GST control)
TTGAGC	1 fold enrichment (6-mer frequency, TF over GST control)
CACCTT	1.31 fold enrichment (6-mer frequency, TF over GST control)
CCTACA	1.29 fold enrichment (6-mer frequency, TF over GST control)
GAACTT	1.69 fold enrichment (6-mer frequency, TF over GST control)
CACACT	1.18 fold enrichment (6-mer frequency, TF over GST control)
TCCCTT	1.54 fold enrichment (6-mer frequency, TF over GST control)
AGTTCC	2.38 fold enrichment (6-mer frequency, TF over GST control)
TCCCCG	1.27 fold enrichment (6-mer frequency, TF over GST control)
TCTCGC	1.79 fold enrichment (6-mer frequency, TF over GST control)
TAATGA	1.1 fold enrichment (6-mer frequency, TF over GST control)
CCCACA	1.1 fold enrichment (6-mer frequency, TF over GST control)

Sequence	binding signal
TTAATC	1.24 fold enrichment (6-mer frequency, TF over GST control)
TGCTTG	1.17 fold enrichment (6-mer frequency, TF over GST control)
GTTACA	1.09 fold enrichment (6-mer frequency, TF over GST control)
AGTTTC	1.36 fold enrichment (6-mer frequency, TF over GST control)
CTCATA	1.26 fold enrichment (6-mer frequency, TF over GST control)
GTTTTG	1.13 fold enrichment (6-mer frequency, TF over GST control)
CCCGGA	3.23 fold enrichment (6-mer frequency, TF over GST control)
CCTCCG	1.3 fold enrichment (6-mer frequency, TF over GST control)
TCTGTT	1.25 fold enrichment (6-mer frequency, TF over GST control)
ATACGG	1.31 fold enrichment (6-mer frequency, TF over GST control)
TAACTC	1.25 fold enrichment (6-mer frequency, TF over GST control)
AATGGG	1.19 fold enrichment (6-mer frequency, TF over GST control)
GCCGAC	1.23 fold enrichment (6-mer frequency, TF over GST control)
TTTGTG	1.13 fold enrichment (6-mer frequency, TF over GST control)
ATGATT	1.3 fold enrichment (6-mer frequency, TF over GST control)
CTACCC	1.28 fold enrichment (6-mer frequency, TF over GST control)
AGGAAG	1.54 fold enrichment (6-mer frequency, TF over GST control)
CACCGA	1.01 fold enrichment (6-mer frequency, TF over GST control)
AAAAGG	1.13 fold enrichment (6-mer frequency, TF over GST control)
TCCCAA	1.16 fold enrichment (6-mer frequency, TF over GST control)

What follows are sequences tested against ETV6 (Homo sapiens, UniProt P41212 1-452) in the same assay as above. Settings: protein: recombinant; tags: N-terminal GST; dsDNA, one strand shown.
How it was run: as §1

ETV6, sequence (P41212 whole entry): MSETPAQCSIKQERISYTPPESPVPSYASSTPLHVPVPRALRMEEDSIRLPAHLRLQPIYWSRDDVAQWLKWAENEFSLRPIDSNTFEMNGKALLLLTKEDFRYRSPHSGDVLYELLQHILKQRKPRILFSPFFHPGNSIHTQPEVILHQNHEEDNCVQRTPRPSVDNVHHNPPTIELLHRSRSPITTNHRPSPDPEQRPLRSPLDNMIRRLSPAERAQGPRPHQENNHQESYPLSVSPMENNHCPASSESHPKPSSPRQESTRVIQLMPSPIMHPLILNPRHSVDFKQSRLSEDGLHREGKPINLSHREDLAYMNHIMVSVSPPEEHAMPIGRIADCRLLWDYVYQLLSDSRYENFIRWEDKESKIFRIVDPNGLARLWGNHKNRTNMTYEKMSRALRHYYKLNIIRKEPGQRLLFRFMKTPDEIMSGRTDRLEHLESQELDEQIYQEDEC

Sequence	binding signal
TCTTTT	1.41 fold enrichment (6-mer frequency, TF over GST control)
ACGAAC	1.1 fold enrichment (6-mer frequency, TF over GST control)
CTGATC	1.23 fold enrichment (6-mer frequency, TF over GST control)
CGATAA	1.09 fold enrichment (6-mer frequency, TF over GST control)
GTTCCA	1.04 fold enrichment (6-mer frequency, TF over GST control)
TCTGAC	1.27 fold enrichment (6-mer frequency, TF over GST control)
AAGCTC	1.23 fold enrichment (6-mer frequency, TF over GST control)
GTTATG	1.21 fold enrichment (6-mer frequency, TF over GST control)
TTTTTT	1.11 fold enrichment (6-mer frequency, TF over GST control)
TTGAGC	1.08 fold enrichment (6-mer frequency, TF over GST control)
CACCTT	1.25 fold enrichment (6-mer frequency, TF over GST control)
CCTACA	1.29 fold enrichment (6-mer frequency, TF over GST control)
GAACTT	1.73 fold enrichment (6-mer frequency, TF over GST control)
CACACT	1.15 fold enrichment (6-mer frequency, TF over GST control)
TCCCTT	1.53 fold enrichment (6-mer frequency, TF over GST control)
AGTTCC	2.17 fold enrichment (6-mer frequency, TF over GST control)
TCCCCG	1.13 fold enrichment (6-mer frequency, TF over GST control)
TCTCGC	1.62 fold enrichment (6-mer frequency, TF over GST control)
TAATGA	1.21 fold enrichment (6-mer frequency, TF over GST control)
CCCACA	1.14 fold enrichment (6-mer frequency, TF over GST control)

Sequence	binding signal
TTAATC	1.21 fold enrichment (6-mer frequency, TF over GST control)
TGCTTG	1.11 fold enrichment (6-mer frequency, TF over GST control)
GTTACA	1.07 fold enrichment (6-mer frequency, TF over GST control)
AGTTTC	1.29 fold enrichment (6-mer frequency, TF over GST control)
CTCATA	1.27 fold enrichment (6-mer frequency, TF over GST control)
GTTTTG	1.15 fold enrichment (6-mer frequency, TF over GST control)
CCCGGA	2.89 fold enrichment (6-mer frequency, TF over GST control)
CCTCCG	1.31 fold enrichment (6-mer frequency, TF over GST control)
TCTGTT	1.35 fold enrichment (6-mer frequency, TF over GST control)
ATACGG	1.18 fold enrichment (6-mer frequency, TF over GST control)
TAACTC	1.3 fold enrichment (6-mer frequency, TF over GST control)
AATGGG	1.2 fold enrichment (6-mer frequency, TF over GST control)
GCCGAC	1.08 fold enrichment (6-mer frequency, TF over GST control)
TTTGTG	1.14 fold enrichment (6-mer frequency, TF over GST control)
ATGATT	1.19 fold enrichment (6-mer frequency, TF over GST control)
CTACCC	1.21 fold enrichment (6-mer frequency, TF over GST control)
AGGAAG	1.71 fold enrichment (6-mer frequency, TF over GST control)
CACCGA	1.03 fold enrichment (6-mer frequency, TF over GST control)
AAAAGG	1.19 fold enrichment (6-mer frequency, TF over GST control)
TCCCAA	1.23 fold enrichment (6-mer frequency, TF over GST control)
